Measurements taken from PubChem BioAssay (NCI).
Values joined by “and” are separate entries in the source; they are usually repeats but may differ in a detail not shown here. Identical values can stand only once. About 83,000 compounds went through this panel and 20% of them were active in at least one assay; those are over-represented in the sample as a whole.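 Cell lines were cultured in 96-well plates, exposed to a single compound concentration, and assessed for percent growth 48 hours later.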 Active and inactive are the calls of the source. How the source made its calls: active means growth percent below 10; inactive means the rest.

system: NCI-H23 lung; experiment: NCI-60 one-dose screen, 48 h (100 = growth as untreated, 0 = no growth, -100 = all killed); details: 10 µM

| Compound | growth |
| --- | --- |
| O=c1ccn2c(n1)OC1CC2OC1COC(c1ccccc1)(c1ccccc1)c1ccccc1 (centres undefined) | 116% (inactive) |
| CS/C(=C\c1ccc(C(=O)c2ccc(C)cc2)n1C)S(C)=O (centres undefined) | 109% (inactive) |
| S=c1nc[nH]c2nc[nH]c12 | 31.9% (inactive) |

same assay, conditions: 10 µM unless noted

| Compound | growth |
| --- | --- |
| Cc1c(Cl)cc(Cl)c(N)c1Cl | 103% (inactive) |
| Oc1ccc(O)c(-c2ccccc2)c1 | 63.1% (inactive) |
| CCOCCC(=O)O | 110% (inactive) |
| CCOC(=O)NC(N)=O | 103% (inactive) and 99% (inactive) |
| CCCCC/C(C)=N\NC(N)=S | 89.5% (inactive) |
| COc1cc2c(cc1O)C(=O)CCCC2 | 91.8% (inactive) |
| O=C1C=CC[C@H](/C=C/c2ccccc2)O1 | 37.8% (inactive) and 40.7% (inactive) |
| NC1=NC(c2ccccc2)N=C(Nc2ccccc2)N1 (centres undefined) | 79.5% (inactive) and 66.5% (inactive) |
| CSc1nc(N)c(N)c(N)n1 | 97.9% (inactive) |
| CCN(C)c1ccccc1 | 102% (inactive) |
| Cc1cnc(N)s1 | 97.5% (inactive) |
| COC(=O)c1nc(=S)[nH]c(C(=O)OC)c1C(=O)c1ccccc1 | 101% (inactive) |
| CC(=O)c1cc2ccccc2o1 | 97.9% (inactive) |
| OCCCc1ccccc1 | 107% (inactive) |
| CCC/C(=N/NC(N)=O)c1ccco1 | 99.1% (inactive) |
| O=C1C(=O)c2ccccc2C(O)=C1CC=C(Cl)Cl | 67.6% (inactive) and 71.5% (inactive) |
| CCC(=O)Oc1ccc(OCc2ccccc2)cc1 | 85.5% (inactive) and 83.8% (inactive) |
| O=C(OCc1ccccc1)c1ccccc1 | 107% (inactive) and 90.2% (inactive) |

| Compound | growth |
| --- | --- |
| COc1ccc(CCl)c(C)c1OC | 96.2% (inactive) |
| Nc1c(S(=O)(=O)O)cc(Br)c2c1C(=O)c1ccccc1C2=O | 103% (inactive) |
| CC1CC(O)CC(C)(C)C1.CC1CC(O)CC(C)(C)C1.CC1CC(O)CC(C)(C)C1.CC1CC(O)CC(C)(C)C1.[Ti] (centres undefined) | 104% (inactive) |
| CC(=O)Oc1ccc(C(c2ccc(OC(C)=O)cc2)c2ccccn2)cc1 | 59.7% (inactive) and 57% (inactive) |
| CC(C)=NOC(C)C(=O)O (centres undefined) | 108% (inactive) |
| CCNCc1ccccc1 | 91.4% (inactive) |
| Oc1cccnc1CN1CCOCC1 | 110% (inactive) and 95.7% (inactive) |
| O=C1C2=C(Nc3cc(Cl)ccc3N2)OC1c1c[nH]c2ccc(COc3ccccc3)cc12 (centres undefined) | 59.3% (inactive) |
| CCOC(=O)C1=C(C)NC(C)=C(C(=O)OCC)C1 | 103% (inactive) and 92.2% (inactive) |
| CC(C)(C)C1CCC(=NO)CC1 (centres undefined) | 95.5% (inactive) |
| O=C1c2ccccc2CN1c1ccccc1 | 94.2% (inactive) |
| COc1cc2oc3cc(=O)cc4oc(-c5ccccc5)cc(c2c2c1CCC(c1ccccc1)O2)c43 (centres undefined) | 87.8% (inactive) |
| CCOC(=O)c1ccc(N2C(=O)C(Cl)(c3ccccc3)C2c2ccco2)cc1 (centres undefined) | 70.4% (inactive) |
| Cc1cc(NC(=O)NC(=O)c2ccccc2N(C)C)ccc1Oc1ncc(Br)cn1 | 19.3% (inactive) and 24.7% (inactive) |
| CCc1ccc(OC(=O)CCl)cc1 | 96.7% (inactive) |
| CCNC1=CC(=O)c2ncccc2C1=O | -49.7% (active) |
| O=C(O)Cc1cc(=O)[nH]n(-c2ccccc2)c1=O | 108% (inactive) |

system: NCI-H226 lung; experiment: as above; details: 10 µM unless noted

| Compound | growth |
| --- | --- |
| Cc1c(Cl)cc(Cl)c(N)c1Cl | 102% (inactive) |
| Oc1ccc(O)c(-c2ccccc2)c1 | 54.9% (inactive) |
| CCOCCC(=O)O | 99.4% (inactive) |
| CCOC(=O)NC(N)=O | 99.8% (inactive) and 96.5% (inactive) |
| CCCCC/C(C)=N\NC(N)=S | 86% (inactive) |
| COc1cc2c(cc1O)C(=O)CCCC2 | 102% (inactive) |
| O=C1C=CC[C@H](/C=C/c2ccccc2)O1 | 29.8% (inactive) and -33% (active) |
| NC1=NC(c2ccccc2)N=C(Nc2ccccc2)N1 (centres undefined) | 81.7% (inactive) and 52.5% (inactive) |
| CSc1nc(N)c(N)c(N)n1 | 91.9% (inactive) |
| CCN(C)c1ccccc1 | 95.7% (inactive) |
| Cc1cnc(N)s1 | 90.6% (inactive) |
| COC(=O)c1nc(=S)[nH]c(C(=O)OC)c1C(=O)c1ccccc1 | 90.2% (inactive) |
| CC(=O)c1cc2ccccc2o1 | 107% (inactive) |
| OCCCc1ccccc1 | 99% (inactive) |
| CCC/C(=N/NC(N)=O)c1ccco1 | 96.1% (inactive) |
| O=C1C(=O)c2ccccc2C(O)=C1CC=C(Cl)Cl | 73.4% (inactive) and 63.5% (inactive) |
| CCC(=O)Oc1ccc(OCc2ccccc2)cc1 | 104% (inactive) and 103% (inactive) |
| O=C(OCc1ccccc1)c1ccccc1 | 97.9% (inactive) and 93.9% (inactive) |

| Compound | growth |
| --- | --- |
| COc1ccc(CCl)c(C)c1OC | 95.8% (inactive) |
| Nc1c(S(=O)(=O)O)cc(Br)c2c1C(=O)c1ccccc1C2=O | 98.2% (inactive) and 99.6% (inactive) |
| CC1CC(O)CC(C)(C)C1.CC1CC(O)CC(C)(C)C1.CC1CC(O)CC(C)(C)C1.CC1CC(O)CC(C)(C)C1.[Ti] (centres undefined) | 97.2% (inactive) |
| CC(=O)Oc1ccc(C(c2ccc(OC(C)=O)cc2)c2ccccn2)cc1 | 89.2% (inactive) and 106% (inactive) |
| CC(C)=NOC(C)C(=O)O (centres undefined) | 104% (inactive) |
| CCNCc1ccccc1 | 100% (inactive) |
| Oc1cccnc1CN1CCOCC1 | 99.1% (inactive) and 95.7% (inactive) |
| O=C1C2=C(Nc3cc(Cl)ccc3N2)OC1c1c[nH]c2ccc(COc3ccccc3)cc12 (centres undefined) | 2.7% (active) |
| CCOC(=O)C1=C(C)NC(C)=C(C(=O)OCC)C1 | 96.7% (inactive) and 96.4% (inactive) |
| CC(C)(C)C1CCC(=NO)CC1 (centres undefined) | 99.9% (inactive) |
| O=C1c2ccccc2CN1c1ccccc1 | 98.8% (inactive) |
| S=c1nc[nH]c2nc[nH]c12 | 46.3% (inactive) |
| COc1cc2oc3cc(=O)cc4oc(-c5ccccc5)cc(c2c2c1CCC(c1ccccc1)O2)c43 (centres undefined) | 64.4% (inactive) |
| CCOC(=O)c1ccc(N2C(=O)C(Cl)(c3ccccc3)C2c2ccco2)cc1 (centres undefined) | 81.1% (inactive) |
| Cc1cc(NC(=O)NC(=O)c2ccccc2N(C)C)ccc1Oc1ncc(Br)cn1 | 55.6% (inactive) and 66.4% (inactive) |
| CCc1ccc(OC(=O)CCl)cc1 | 97% (inactive) |
| CCNC1=CC(=O)c2ncccc2C1=O | 33.9% (inactive) |
| O=C(O)Cc1cc(=O)[nH]n(-c2ccccc2)c1=O | 98.1% (inactive) |
